# Data from article PMC5540273 (PLoS ONE, 2017).
# Tests used:
# Settings in all cases: concentration: 1 μM, replicates: in singlicate; n = 1
# MEK2 = tested on: T1, MEK2
# T1 construct: gene MAP2K2
# MEK3 = tested on: T2, MEK3
# T2 construct: gene MAP2K3
# MEK4 = tested on: T3, MEK4
# T3 construct: gene MAP2K4
# MEK5 = tested on: T4, MEK5
# T4 construct: gene MAP2K5
# MEK6 = tested on: T5, MEK6
# T5 construct: gene MAP2K6
# MELK = tested on: MELK
# MERTK = tested on: MERTK
# MET = tested on: MET
# MINK = tested on: T6, MINK
# T6 construct: gene MINK1
# MKK7 = tested on: MKK7
# MKNK1 = tested on: MKNK1
# MKNK2 = tested on: MKNK2
# MLCK = tested on: T7, MLCK
# T7 construct: gene MYLK3
# MLK1 = tested on: T8, MLK1
# T8 construct: gene MAP3K9
# MLK2 = tested on: MLK2
# MLK3 = tested on: MLK3
# MRCKA = tested on: MRCKA
# MRCKB = tested on: T9, MRCKB
# T9 construct: gene CDC42BPB
# MST1R = tested on: MST1R
# MST1 = tested on: T10, MST1
# T10 construct: gene STK4
# 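Note: KINOMEscan kinase panel screen.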
SMILES,%Inh (MEK2) [%],%Inh (MEK3) [%],%Inh (MEK4) [%],%Inh (MEK5) [%],%Inh (MEK6) [%],%Inh (MELK) [%],%Inh (MERTK) [%],%Inh (MET) [%],%Inh (MINK) [%],%Inh (MKK7) [%],%Inh (MKNK1) [%],%Inh (MKNK2) [%],%Inh (MLCK) [%],%Inh (MLK1) [%],%Inh (MLK2) [%],%Inh (MLK3) [%],%Inh (MRCKA) [%],%Inh (MRCKB) [%],%Inh (MST1R) [%],%Inh (MST1) [%]
CN1C(=O)C(Nc2ccc(Cl)c(C(=O)O)c2)=C(c2ccc(Cl)cc2)C1=O [SB-404290],21,3,26,0,0,4,11,0,10,0,0,10,0,0,0,4,13,0,19,12
CC(=O)Nc1nc2cnc(Nc3cc(NC(=O)c4cccc(CCC#N)c4)ccc3C)nc2s1,0,3,25,2,12,0,12,7,4,0,3,0,0,2,15,13,0,0,21,5
O=c1cc(N2CCOCC2)nc2n(Cc3cccc(Cl)c3Cl)ccn12 [GSK2286295],0,0,6,13,0,0,29,0,6,0,7,1,16,0,0,7,8,0,25,0
Clc1cc(Cl)cc(Nc2ccnc(Nc3cc(Cl)cc(Cl)c3)n2)c1 [GSK175726],0,0,0,49,3,8,0,0,18,13,5,0,0,0,0,10,9,6,14,0
O=S(=O)(c1ccc(-c2ccnc3[nH]ccc23)cc1)N1CCCC1 [GSK846226],22,0,18,14,21,7,16,0,0,0,14,46,4,0,0,0,0,0,16,0
Fc1cc(Cl)ccc1Nc1ccnc2cc(-c3ccc(CN4CCCCC4)o3)ccc12 [GW560116],100,0,32,83,2,9,0,0,19,0,0,11,0,0,0,0,6,3,16,0
Cc1nnc(-c2ccc3occ(-c4ccc(S(C)=O)cc4)c3c2)[nH]1 (stereo not shown),1,19,37,42,0,0,13,5,17,18,9,49,8,6,3,4,1,0,0,0
CC1=C(C(=O)Nc2cc3cn[nH]c3cc2F)C(c2ccc(C(F)(F)F)cc2)CC(=O)N1 (stereo not shown) [GSK429286],0,23,15,8,0,0,13,0,0,48,0,19,17,0,0,0,1,23,36,0
CCn1c(-c2cccnc2O)nc2cnccc21 [SB-736715],0,14,0,11,0,1,26,0,0,0,17,1,0,0,0,0,4,0,0,0
Cc1ccc(NC(=O)Nc2cccc(Cl)c2)cc1-c1ccc(C(=O)Nc2ccncc2)cc1 [GSK1398468],0,0,38,11,0,0,0,0,14,30,6,4,0,0,0,0,19,0,34,1
Cn1ccc2ncnc(Oc3ccc(Nc4nc5ccccc5[nH]4)cc3)c21,0,0,0,11,0,0,8,0,0,0,0,0,0,0,20,0,0,0,18,8
